About 79,000 compounds went through this panel and 15% of them were active in at least one assay; those are over-represented in the sample as a whole. Calls of active or inactive are those of the source. Cut-off read from the data, not from the text of the source: active = growth inhibition above about 70%; inactive = the rest.
Legend:
[1] = NCI Yeast Anticancer Drug Screen. Data for the rad52 strain (AID 147);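 note: 0% = growth of vehicle-treated control cultures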; conditions: S. cerevisiae rad52 mutant growth inhibition, hits give high values
Outline: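 The repair-mutant yeast strain was incubated with compounds, then growth was read and inhibition derived relative to vehicle.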

[2] = NCI Yeast Anticancer Drug Screen. Data for the wt1 strain (AID 149);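 note: 0% = growth of vehicle-treated wt1 cultures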; conditions: S. cerevisiae wt1 strain (SPY 50644) growth inhibition, hits give high values
Outline: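 The wt1 strain was treated with compounds, and growth was compared with vehicle-treated cultures to give inhibition.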

[3] = NCI Yeast Anticancer Drug Screen. Data for the rad50EPP+ strain (AID 151);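 note: 0% = growth of vehicle-treated control cultures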; conditions: S. cerevisiae rad50 mutant strain, hits give high values
Outline: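 Vehicle-normalised growth inhibition; rad50EPP+ yeast strain, altered in DNA damage repair, compound-treated.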

[4] = NCI Yeast Anticancer Drug Screen. Data for the rad50 strain (AID 155);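 note: 0% = growth of vehicle-only cultures of the same strain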; conditions: S. cerevisiae rad50 strain growth inhibition, hits give high values
Outline: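 Cells are treated with compound, grown, and their growth is then scored against vehicle-only cultures of the same repair-deficient yeast strain.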

[5] = NCI Yeast Anticancer Drug Screen. Data for the mec2-1 strain (AID 157); conditions: S. cerevisiae mec2-1 strain, hits give high values
Outline: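 Mutant yeast (mec2-1) grown with compound; growth inhibition relative to vehicle control reported.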

[6] = NCI Yeast Anticancer Drug Screen. Data for the rad14 strain (AID 159);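 note: 0% = growth of vehicle-treated control cultures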; conditions: S. cerevisiae rad14 strain growth inhibition, hits give high values
Outline: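 Readout: yeast growth inhibition, referenced to vehicle-only cultures. Strain bears a defined alteration in DNA damage repair.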

[7] = NCI Yeast Anticancer Drug Screen. Data for the sgs1 mgt1 strain (AID 161);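 note: 0% = growth of cultures given vehicle only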; conditions: S. cerevisiae sgs1 mgt1 strain, hits give high values
Outline: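 Percent growth inhibition was derived by comparing compound-exposed mutant yeast with vehicle-exposed cultures. The strain carries alterations in DNA damage repair.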

[8] = NCI Yeast Anticancer Drug Screen. Data for the CLN2oe strain (AID 163);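 note: 0% = growth of vehicle-only control cultures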; conditions: S. cerevisiae CLN2oe strain, hits give high values
Outline: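 Compounds are applied to yeast harbouring a defined cell-cycle control change; reduced growth compared with vehicle-treated controls gives the value.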

[9] = NCI Yeast Anticancer Drug Screen. Data for the bub3 strain (AID 167); conditions: S. cerevisiae bub3 mutant strain, hits give high values
Outline: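 Part of a panel of yeast mutants defective in DNA damage repair or cell cycle regulation. Each strain is grown with compound, and inhibition is calculated relative to solvent-treated cultures.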

[10] = NCI Yeast Anticancer Drug Screen. Data for the wt2 strain (AID 169);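 note: 0% = growth of vehicle-treated yeast cultures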; conditions: S. cerevisiae wt2 strain growth inhibition, hits give high values
Outline: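 Against vehicle-treated controls, the growth of yeast exposed to each compound was compared, and the inhibition was recorded.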

[11] = NCI Yeast Anticancer Drug Screen. Data for the mlh1 strain (AID 171);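 note: 0% = growth of vehicle-treated control cultures of the same strain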; conditions: S. cerevisiae mlh1 strain growth inhibition, hits give high values
Outline: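 Measured: yeast growth. Reference: vehicle-treated controls. Organism: strain with a defined alteration affecting DNA damage repair or cell cycle control, treated with compound.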

[12] = NCI Yeast Anticancer Drug Screen. Data for the sgs1 strain (AID 173);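 note: 0% = growth of vehicle-only control cultures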; conditions: S. cerevisiae sgs1 mutant, hits give high values
Outline: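 Each compound was added to cultures of the altered yeast strain. Growth was recorded, and inhibition was derived by comparison with vehicle controls.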

[13] = NCI Yeast Anticancer Drug Screen. Data for the mlh1 rad18 strain (AID 175); conditions: S. cerevisiae mlh1 rad18 strain growth inhibition, hits give high values
Outline: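 Genetically defined yeast (DNA repair-deficient) exposed to compounds; growth inhibition determined relative to vehicle.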

[14] = NCI Yeast Anticancer Drug Screen. Data for the rad18 strain (AID 177); conditions: S. cerevisiae rad18 mutant growth inhibition, hits give high values
Outline: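 Vehicle-treated cultures served as the baseline for scoring compound-induced growth inhibition in DNA-repair-mutant yeast.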

[15] = at 5.0 µM (retest, dose inferred, filed as 0.5)
[16] = at 50.0 µM (retest, dose inferred, filed as 5.0)

Measured: growth inhibition

OC(COc1cccc2ccccc12)CN1CCOCC1 (stereo not given)
active: [4]; [16] 78% | [4]; at 50.0 µM 71.5% | [7]; [16] 71% | [8]; at 100.0 µM 72%
inactive: [1]; at 1.2 µM 15% | [1]; at 3.7 µM 32% | [1]; at 11.0 µM 44% | [1]; at 33.0 µM 51% | [1]; at 100.0 µM 50% | [2]; at 1.2 µM 13% | [2]; at 3.7 µM 23% | [2]; at 11.0 µM 30% | [2]; at 33.0 µM 31% | [2]; at 100.0 µM 30% | [3]; at 1.2 µM -5% | [3]; at 3.7 µM -6% | [3]; at 11.0 µM -9% | [3]; at 33.0 µM -9% | [3]; at 100.0 µM -3% | [4]; at 1.2 µM 11% | [4]; at 3.7 µM 19% | [4]; [15] 54% | [4]; at 11.0 µM 42% | [4]; at 33.0 µM 37% | [4]; at 100.0 µM 36% | [5]; at 1.2 µM 9% | [5]; at 3.7 µM 17% | [5]; [15] 24% | [5]; at 11.0 µM 23% | [5]; at 33.0 µM 27% | [5]; [16] 46% | [5]; at 50.0 µM 37% | [5]; at 100.0 µM 39% | [6]; at 1.2 µM 41% | [6]; at 3.7 µM 39% | [6]; at 11.0 µM 45% | [6]; at 33.0 µM 49% | [6]; at 100.0 µM 52% | [7]; [15] 43% | [7]; at 50.0 µM 46.5% | [8]; at 1.2 µM 21% | [8]; at 3.7 µM 48% | [8]; at 11.0 µM 61% | [8]; at 33.0 µM 69% | [9]; at 1.2 µM 8% | [9]; at 3.7 µM 25% | [9]; [15] 35% | [9]; at 11.0 µM 29% | [9]; at 33.0 µM 57% | [9]; [16] 60% | [9]; at 50.0 µM 49.1% | [9]; at 100.0 µM 47% | [10]; at 1.2 µM 17% | [10]; at 3.7 µM 27% | [10]; at 11.0 µM 32% | [10]; at 33.0 µM 39% | [10]; at 100.0 µM 35% | [11]; at 1.2 µM 11% | [11]; at 3.7 µM 21% | [11]; at 11.0 µM 33% | [11]; at 33.0 µM 18% | [11]; at 100.0 µM 37% | [12]; at 1.2 µM 29% | [12]; at 3.7 µM 49% | [12]; at 11.0 µM 61% | [12]; at 33.0 µM 59% | [12]; at 100.0 µM 56% | [13]; [15] 37% | [13]; [16] 49% | [13]; at 50.0 µM 37.3% | [14]; at 1.2 µM 32% | [14]; at 3.7 µM 39% | [14]; at 11.0 µM 55% | [14]; at 33.0 µM 64% | [14]; at 100.0 µM 51%
